# Screening data: PubChem BioAssay, National Center for Advancing Translational Sciences (NCATS)
# TbPYK inhibitor: blocks Trypanosoma brucei pyruvate kinase | Potency, µM (highest dose often 76.8 µM), for the others: top-dose activity, negative = inhibition, usual class: inhibitors | AID 624173 | Q57TT1 | TbPYK enzyme, Kinase-Glo Plus ATP luminescence, 45 min | 410,000 compounds, 0.12% hits; note: % is set by controls: 0 for no effect and ±100 for the full control effect; nearly all actives have a fitted effect of over 50% in size
#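 In this concentration-response screen, enzyme-free wells defined baseline while DMSO plates tracked drift. Each reaction combined TbPYK, substrate, compound and 130 uM ADP for 45 min at room temperature. Kinase-Glo Plus luminescence gave the signal.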
# SARS PLP yeast: blocks SARS-CoV papain-like protease in a yeast assay | S. cerevisiae expressing SARS-CoV PLpro, growth rescue | Potency, µM (series often up to 32.9 µM), inactives show at the top dose activity, positive = growth rescue, hits mostly activators | 330,000 compounds, 0.19% hits; calls by dose curve; note: 0% is about no effect; nearly all actives have a fitted effect of over 55% in size
# AmpC no deterg: AmpC beta-lactamase inhibition without detergent; Potency, µM (doses to about 57.1 µM), inactives show top-dose activity change, negative = inhibition, actives largely listed as inhibitors; P00811; AID 485341; 330,000 compounds, 0.52% hits; AmpC nitrocefin hydrolysis, absorbance 480 nm, 0.0001% Triton;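 note: plate controls were no compound for no effect and no enzyme for full effect; nearly all actives have a fitted effect of over 20% in size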
# Target sequence (P00811 whole entry, looked up): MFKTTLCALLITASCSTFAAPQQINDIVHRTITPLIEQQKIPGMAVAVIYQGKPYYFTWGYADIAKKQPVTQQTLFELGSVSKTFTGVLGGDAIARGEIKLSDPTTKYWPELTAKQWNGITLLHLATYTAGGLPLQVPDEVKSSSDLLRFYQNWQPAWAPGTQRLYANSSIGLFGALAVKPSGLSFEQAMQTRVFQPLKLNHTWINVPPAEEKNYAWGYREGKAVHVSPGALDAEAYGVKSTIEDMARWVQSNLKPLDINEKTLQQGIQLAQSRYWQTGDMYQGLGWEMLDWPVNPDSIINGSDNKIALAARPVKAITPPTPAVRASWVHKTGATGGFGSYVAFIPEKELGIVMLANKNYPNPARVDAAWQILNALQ
#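 20 mM phosphate pH 7.0 + 0.01% (detergent screen) or 0.0001% Triton X-100; 5.3 nM AmpC reagent; cpd preinc 15 min RT; nitrocefin (800 uM stock) to start; A480 q20 s × 4 min; Activity was normalised to no-enzyme and no-compound control wells.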
# RE007 growth inh: less growth of the S. pombe RE007 Vpr strain. S. pombe RE007 Vpr strain, BacTiter-Glo ATP luminescence, 24 h. Potency, µM (doses to about 92.2 µM), for inactives: at the highest dose activity change, negative = less growth, actives largely listed as inhibitors. 360,000 compounds, 0.21% hits. AID 651644; active = well fitted falling curve with a large enough effect; inconclusive = small, poorly fitted or top-dose-only effect; inactive = no such curve, though single readings can be large or run the other way; note: % is set by controls: 0 for no effect and ±100 for the full control effect; nearly all actives have a fitted effect of over 50% in size
#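 Fission yeast strain RE007, carrying one chromosomally integrated HIV-1 vpr copy, was seeded at OD 0.01 in PMG+AL medium with 23 nL pinned compound. After 24 h at 30 °C and 99% humidity, viability was read by BacTiter-Glo luminescence.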
# AmpC detergent: AmpC beta-lactamase inhibition with detergent present; AmpC hydrolysis of nitrocefin, absorbance 480 nm, 0.01% Triton; 370,000 compounds, 0.041% hits; Potency, µM (top dose mostly 114 µM), for the others: at the top dose activity change, negative = inhibition, usual class: inhibitors; P00811;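 note: 0% = no-compound wells and -100% = no-enzyme wells; nearly all actives have a fitted effect of over 25% in size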
#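 20 mM phosphate pH 7.0 + 0.01% (detergent screen) or 0.0001% Triton X-100; 5.3 nM AmpC reagent; cpd preinc 15 min RT; nitrocefin (800 uM stock) to start; A480 q20 s × 4 min; Activity was normalised to no-enzyme and no-compound control wells.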
# Sm TGR inh: S. mansoni TGR enzyme inhibition | Q962Y6 | purified TGR, DTNB reduction, TNB absorbance 405 nm | Potency, µM (doses to about 114 µM), without a hit: at the highest dose activity change, negative = inhibition, actives largely listed as inhibitors | 360,000 compounds, 3% hits | AID 485364; note: % is set by controls: 0 for no effect and ±100 for the full control effect; nearly all actives have a fitted effect of over 60% in size
#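 First, TGR (20 nM dispensed) and NADPH were mixed with compound. Second, a 15 min room-temperature incubation followed. Third, further NADPH and then DTNB were added to start the reaction. Finally, TNB absorbance was monitored kinetically.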
# Starred values were filed as active, the others as inactive; ? = inconclusive; nt = no result given; [ ] = another dose, or the depositor's remark. A selection: hits, their analogues and other compounds. The true share with any hit is near 3.3%. Unless noted, calls come from the whole dose curve; as a rule, active = well fitted curve in the direction sought with a large enough effect; inconclusive = small, poorly fitted or top-dose-only effect, or another doubt; inactive = no such curve, though single readings can be large; an effect the other way counts as inactive or inconclusive. Potency is the fitted concentration of half-maximal effect.
SMILES,TbPYK inhibitor,SARS PLP yeast,AmpC no deterg,RE007 growth inh,AmpC detergent,Sm TGR inh
Cc1ccc(NC(=O)c2ccc(CN3CC(=O)N4CCCCC4C3=O)cc2)cc1C (stereo not given),0%,nt,nt,nt,1%,-1%
Cc1ccc(S(=O)(=O)N2CCCc3cc(NS(=O)(=O)c4cc(F)ccc4F)ccc32)cc1,1%,nt,nt,nt,4%,6%
CN(C)S(=O)(=O)c1ccc(C(=O)NC2CC(=O)N(c3ccc4c(c3)OCCO4)C2)cc1 (stereo not given),-4%,nt,nt,nt,0%,-1%
Cc1cc(C)c(S(=O)(=O)c2ccccc2)c(OC(=O)c2ccc(Cl)cc2Cl)n1,-9%,-5%,-5%,27%,-9%,23%
Cc1nnsc1C(=O)Oc1ccc(C#N)cc1,3%,nt,nt,nt,10%,16µM*
Cc1cc(C)nc(NC(=O)c2ccc(Br)cc2)n1,-8%,-2%,-9%,-3%,5%,11%
C=CCc1cccc(/C=N/NC(=O)C(=O)Nc2ccc(C)cc2)c1O,-6%,1%,-40%,2%,-2%,nt
CCc1ccccc1N1CC23C=CC(O2)C(C(=O)O)C3C1=O (stereo not given),-15%,4%,3.5µM*,2%,1%,2%
COC(=O)c1cccc(Cn2c(Cl)c(/C=N/NC(=O)c3ccccc3Cl)sc2=O)c1,-8%,-3%,-42%,9%,-12%,?
CCN(CC)S(=O)(=O)c1cccc(NC(=O)CNc2cccc(S(=O)(=O)N3CCCC3)c2)c1,-6%,-4%,28µM*,-19%,0%,1%
Nc1nc(CCl)nc(Nc2cccc3ccccc23)n1,-5%,0%,-15%,-10%,9%,16µM*
O=C1c2ccccc2C(=O)N1CCSc1n[nH]c(=S)s1,28µM*,7%,-21%,-7%,-1%,-4%
CCC(=O)OCCCNc1nc(-c2ccc(Cl)cc2)nc2ccccc12,4%,nt,nt,nt,-6%,2%
COC(=O)CCCC1=CC2=C(c3ccccc3)C(=O)C(C)(OC(=O)C3CCCC3)C(=O)C2=CN1CC(C)C (stereo not given),-4%,0%,148%,?,2%,-3%
CCOC(=O)CCCCC(=O)c1[nH]c(=O)[nH]c1CN1CCOCC1,7%,-2%,-17%,-5%,-10%,-27%
CC(Sc1cn(CCNC(=O)c2ccccc2F)c2ccccc12)c1ccccc1 (stereo not given),-11%,nt,nt,nt,1%,0%
O=C(O)CCCC(=O)Nc1ccccc1SCCS(=O)(=O)c1ccc(Cl)cc1,-11%,5%,-10%,0%,-19%,40µM*
COc1ccc(-c2c(C#N)c(SCC(=O)Nc3ccc(C)c(C)c3)nc(C)c2C(=O)Nc2ccccc2)cc1OC,0%,nt,nt,nt,7%,2%
COc1ccc(C)cc1N(C)C(=O)c1c2c(nc3ccccc13)C(=O)N(C1CCCCC1)C2,-7%,nt,nt,nt,2%,-1%
O=C(CN1C(=O)COc2ccc(S(=O)(=O)NC3CCCC3)cc21)Nc1ccc(Cl)cc1F,-7%,nt,nt,nt,-2%,-5%
Cc1ccc(-c2n[nH]c(=S)n2/N=C/c2cccs2)cc1,?,20%,-25%,nt,-8%,-10%
O=C(CSc1nnc(-c2ccccc2)c(-c2ccccc2)n1)NCc1ccco1,-8%,10%,-28%,3%,-5%,40µM*
Cc1ccc(Nc2nc(N)nc(CN3CCN(C(=O)c4ccco4)CC3)n2)cc1Cl,-7%,1%,59%,0%,-2%,40µM*
COc1ccc(-c2cc3c(=O)n(CC(=O)Nc4cc(F)ccc4F)ccn3n2)cc1OC,2%,nt,nt,nt,-5%,-1%
CC(=O)c1c(C)[nH]c(C(=O)NNC(=O)c2ccc(C)cc2)c1C,-9%,-1%,-20%,-7%,nt,nt
SMILES,TbPYK inhibitor,SARS PLP yeast,AmpC no deterg,RE007 growth inh,AmpC detergent,Sm TGR inh
CCCCN(CCCC)CCNC(=O)c1cn(C)c2ccc(S(=O)(=O)N3CCOCC3)cc2c1=O,-5%,nt,nt,nt,4%,8%
CCc1ccccc1NC(=O)CN(c1ccccc1OC)S(=O)(=O)c1ccc(C)cc1,1%,nt,nt,nt,-6%,1%
Cc1ccc(NCC(=O)c2ccc([N+](=O)[O-])cc2)cc1,-8%,-2%,-36%,-18%,-9%,16µM*
COc1ccccc1C1Nc2cccc3cccc(c23)N1,-9%,-12%,-27%,7.1µM*,-10%,?
CCc1ccccc1NC(=O)c1ccc2c(SCC(=O)O)c3c(nc2c1)CCC3,0%,nt,nt,nt,16%,1%
Cc1ccccc1-c1oc(C)c(C)[n+]1[O-],4%,1%,-14%,-1%,1%,25µM*
CNC(=O)c1c(NC(=O)c2nc3ccccc3s2)sc2c1CCC2,nt,-2%,1%,nt,-11%,45µM*
CN(C)/N=C/c1ccc(Sc2ccc([N+](=O)[O-])cc2[N+](=O)[O-])o1,-4%,4%,-17%,-16%,-16%,28µM*
CN1C(=O)c2oc3ccccc3c(=O)c2C1c1ccncc1 (stereo not given),-24%,-1%,-26%,-20%,0%,45µM*
O=C(CN1CCCC1)Nc1cc(C(F)(F)F)ccc1Cl,7%,5%,-19%,11%,?,45%
C(=C1NCCN1)c1cccc2ccccc12,5%,nt,nt,nt,nt,nt
COc1ccc(Cn2c(O)c(/C=N/NC(=O)c3ccncc3)c(=O)[nH]c2=O)cc1,7%,10%,-50%,-7%,-1%,?
CSc1nc(-c2ccco2)nn1C(=O)c1ccco1,-6%,-7%,-21%,-4%,-9%,?
c1coc(-c2nnc(-c3ccco3)nn2)c1,-23%,-9%,-18%,14µM*,1%,4µM*
O=C(Cn1ncn2c(cc3ccccc32)c1=O)NCc1ccco1,-5%,-1%,16%,1%,-4%,32µM*
Cc1ccc(-c2nn(CCC#N)cc2C=C(C#N)C#N)cc1,5%,3%,-19%,5%,-10%,8.9µM*
Cc1ccc(C2=NO[C@@](CC(=O)O)(C(=O)Nc3ccc4c(c3)OCCO4)C2)cc1,-6%,1%,-21%,3%,-3%,14µM*
CC(C)(C)CC(=O)Nc1cc(S(=O)(=O)N2CCCCCC2)ccc1Cl,-10%,-4%,-3%,12%,-10%,-3%
Cn1c(=O)c(=O)n(C)c2cc(C(=O)NCc3ccccc3Cl)ccc21,-9%,nt,nt,nt,0%,-4%
